# Compounds with a hit are over-represented: about 8.9% of the library has one in this group of screens.
# MCF10A rerep: induces DNA re-replication in MCF 10a normal breast cells; MCF 10A DNA re-replication, Hoechst nuclear intensity, 48 h; Potency, µM (series often up to 46.1 µM), without a hit: at the top dose activity, positive = re-replication, hits mostly activators; hit rate 2.9% among 350,000; AID 624296; also: potency is read from the fitted curve at half-maximal effect; % of control where 0% means no effect; nearly all actives have a fitted effect of over 50% in size
# KB-3-1 tox: KB-3-1 parental cell cytotoxicity | KB-3-1 viability, CellTiter-Glo ATP luminescence, 72 h | Potency, µM (titrated, usually from 46.1 µM), actives largely listed as cytotoxic | hit rate 1.4% among 400,000 | AID 1347075; also: potency is read from the fitted curve at half-maximal effect; % is scaled to controls: 0 for no effect and ±100 for the full control effect; nearly all actives have a fitted effect of over 60% in size
#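 Using CellTiter-Glo luminescence, growth of non-resistant KB-3-1 adenocarcinoma cells is assessed 72 h after pin-tool compound addition at 37 °C. Normalized responses across the concentration series yield fitted curves.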
# KB-V1 cytotox: KB-V1 MDR subline cytotoxicity. Potency, µM (titrated, usually from 46.1 µM), usual class: cytotoxic. AID 1347076. hit rate 3.4% among 400,000. KB-V1 MDR cells viability, CellTiter-Glo, 72 h; also: potency is read from the fitted curve at half-maximal effect; % is scaled to controls: 0 for no effect and ±100 for the full control effect; nearly all actives have a fitted effect of over 60% in size
#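 Cells of the MDR subline KB-V1 are plated, dosed with compound at multiple concentrations, and incubated 72 h at 37 degrees C; CellTiter-Glo is then added and luminescence read after 10 min.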
# DRD3 antagonist: D3 dopamine receptor (human) antagonism. P35462. D3R cells, DiscoveRx beta-arrestin luminescence, antagonist mode; active compounds read low. max response, negative = inhibition, %. hit rate 2.5% among 360,000. AID 652054; in the data active = max response below about -50%; inconclusive = no clear call, values can overlap the other calls; also: % is scaled to controls: 0 for no effect and ±100 for the full control effect
# Target sequence (P35462 whole entry, looked up): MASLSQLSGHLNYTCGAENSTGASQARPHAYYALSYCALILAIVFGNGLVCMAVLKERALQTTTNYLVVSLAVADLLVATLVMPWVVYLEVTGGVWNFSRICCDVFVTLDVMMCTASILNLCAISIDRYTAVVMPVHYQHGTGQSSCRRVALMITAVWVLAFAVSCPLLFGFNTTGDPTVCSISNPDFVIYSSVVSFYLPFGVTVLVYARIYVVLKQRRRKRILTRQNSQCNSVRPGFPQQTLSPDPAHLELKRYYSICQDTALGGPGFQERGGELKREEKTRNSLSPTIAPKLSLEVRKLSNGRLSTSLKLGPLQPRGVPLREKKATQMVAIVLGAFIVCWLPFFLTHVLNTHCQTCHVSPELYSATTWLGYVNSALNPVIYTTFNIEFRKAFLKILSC
#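 Cells expressing the human receptor were seeded at 1500 cells/well, incubated overnight at 37 degrees C in 5% CO2, then exposed to library compounds with dopamine controls for 90 minutes at 37 degrees C before luminescent detection.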
# D3 ag: activates the human D3 dopamine receptor; max activation, %; P35462; hit rate 0.58% among 410,000; AID 652048; D3R DiscoveRx beta-arrestin cells, luminescence, 90 min; in the data active = max activation above about 30%; also: 0% is about no effect
#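 Agonist-mode cell screen: cells plated at 1500/well and incubated overnight at 37 °C, then exposed to library compounds for 90 min at 37 °C. Detection reagent was added for 30–60 min at room temperature, and luminescence was read.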
# SW480 rerep: DNA re-replication induction in SW480 cells; SW480 DNA re-replication, Hoechst DNA content imaging, 48 h; hit rate 1.8% among 340,000; AID 624297; Potency, µM (series often up to 46.1 µM), without a hit: top-dose re-replication activation, hits mostly activators; also: potency is read from the fitted curve at half-maximal effect; % of control where 0% means no effect; nearly all actives have a fitted effect of over 55% in size
#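 Image-based DNA-content assay: after two days of treatment, nuclei were labelled with the DNA dye Hoechst and imaged, and hits were compounds raising the count of nuclei showing high fluorescence intensity.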
# Numbers without * were called inactive; i = inactive; ? = inconclusive; / = no result shown; [ ] = remark or other dose. Unless noted, calls follow the shape of the dose curve; as a rule, active = well fitted curve in the direction sought with a large enough effect; inconclusive = small, poorly fitted or top-dose-only effect, or another doubt; inactive = no such curve, though single readings can be large; an effect the other way counts as inactive or inconclusive.
SMILES,MCF10A rerep,KB-3-1 tox,KB-V1 cytotox,DRD3 antagonist,D3 ag,SW480 rerep
CCCCn1c2ccc(F)cc2c2nnc(NN)nc21,0.65µM*,i,i,-6,-1,?
CC(C)c1nc2sc3c(SCC(=O)NCc4ccco4)ncnc3c2c2c1CCC2,15µM*,i,i,-15,4,2%
C[n+]1c2n(c3ccccc31)N=C(c1ccccc1)CS2,?,2.9µM*,i,-22,-18,?
CC(C)(C)S(=O)(=O)N1C[C@@H]2C(=CC[C@H]3C(=O)N(c4ccccc4)C(=O)[C@@H]23)[C@@H]1CCO,-45%,i,i,4,0,-42%
O=C(CCn1nnc2ccccc21)Nc1nnc(Cc2ccccc2)s1,8%,i,16µM*,-5,-2,-4%
Cc1cccc2sc(N(CCCN(C)C)C(=O)c3ccc(S(=O)(=O)N4CCc5ccccc5C4)cc3)nc12,?,?,i,?,-13,?
CNC(=O)c1c(NC(=O)C2=COCCO2)sc2c1CCN(C(=O)OC)C2,3%,i,i,2,0,-3%
Cc1ccc(CNC(=O)CNS(=O)(=O)c2cccs2)cc1,/,i,i,/,-2,/
COc1ccc(OC)c2[nH]c(C(=O)N/N=C/c3ccccc3O)cc12,?,?,i,0,1,?
O=C(COC(=O)c1ccccc1N1C(=O)C2C3CCC(C3)C2C1=O)c1ccccc1 (stereo not drawn),2%,i,i,-3,13,-15%
CCCCCCn1c(SCCCC)nc2c1c(=O)[nH]c(=O)n2C,5%,i,i,22,-10,0%
O=C(COc1ccc(Cl)cc1)Nc1ccc(-c2nc3ccccc3s2)c(O)c1,/,i,?,/,-1,/
Cc1cc(Cl)c(OCCCNC2CCCC2)c(Br)c1,21%,i,?,?,-22,?
CCCCc1nc(Cl)c(C#N)c2c1CSC(C)(C)C2,23µM*,i,i,13,1,?
c1ccc(Cc2nnc(Sc3ccccc3)c3ccccc23)cc1,?,i,i,?,-36,15µM*
CSc1ccc(/C=C/C(=O)c2c(O)cc(C)oc2=O)cc1,?,?,i,0,14,18µM*
COc1ccc(C)cc1Nc1n[n+](C)c(-c2ccc(O)cc2O)s1,?,i,i,-5,-1,-10%
Cc1ccc2c(c1)c(=O)c(S(=O)(=O)c1ccc(C)c(C)c1)cn2CC(=O)Nc1ccccc1,/,i,i,/,38*,/
CC(=O)Nc1ccc(-c2ccnc3c2CC(C(=O)NCc2ccccc2)O3)cc1 (stereo not drawn),/,0.065µM*,1.3µM*,-13,-4,/
c1ccc(-c2nnc(SCc3nc4ccccc4[nH]3)n2Cc2ccco2)nc1,11%,i,2.6µM*,16,-9,3%
COC(=O)c1[nH]c2cc(OC)ccc2c1NC(=O)CN1CCN(c2cccc(C)c2)C(C)C1 (stereo not drawn),?,?,21µM*,-15,-11,15%
COc1ccc(CC(=O)Nc2c(C(=O)Nc3ccccc3F)oc3ccccc23)cc1,/,i,i,/,6,/
N#C/C(=C\c1ccncc1)c1nc2ccccc2[nH]1,?,i,i,-1,-1,-1%
Cc1ccc(NC(=O)Cn2nnc(-c3ccccc3NC(=O)c3cccs3)n2)cc1,6.5µM*,1µM*,1.3µM*,-2,3,3.7µM*
COc1ccc(-n2cc(C(=O)Nc3ccccc3C#N)c3ccccc3c2=O)cc1,/,/,/,/,-8,/
Cc1cc(C)cc(NC(=O)C[n+]2ccccc2)c1,-16%,i,i,?,-25,2%
CCCCCCc1cc2cc(C(=O)NCc3ccccc3)c(=N)oc2cc1O,7.3µM*,i,i,3,14,?
CCNC(=S)NS(=O)(=O)c1ccc(Cl)cc1,1%,i,i,-2,7,4%
O=C(N/N=C/c1ccc[nH]1)c1c[nH]c2ccccc12,11%,i,i,-10,-17,7.3µM*

# Screening results (PubChem)
